LDHA block: blocks human lactate dehydrogenase A. hit rate 0.15% among 480,000. AID 1347041. activity change, % (values are at about 110 or 230 µM). P00338. purified LDHA, NADH/diaphorase-resazurin fluorescence; hits give low values; in the data active = activity change below about -30%; inconclusive = mostly about -25% to -30%;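 note: plate controls were DMSO wells for no effect and wells without enzyme for full effect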
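LDH5 2 nM; NADH 0.06 mM, pyruvate 0.2 mM; 200 mM Tris pH 7.4, EDTA, Tween-20; 5 min RT. Detection: diaphorase 0.133 mg/mL + resazurin 37 µM, fluorescence ex540/em590 at 0 and 20 min; normalized to enzyme-free and DMSO wells.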
D2 PAM-1: positive allosteric modulators of human D2 dopamine receptor; P14416; HEK293 T-REx D2, calcium flux, EC20 dopamine potentiation; potentiation, % at 10 µM; hit rate 0.34% among 340,000; AID 485347;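 active = potentiation over 3 SD above the plate norm, cut at about 30% in these data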; note: 0% is about no effect
Target sequence (P14416 whole entry, looked up): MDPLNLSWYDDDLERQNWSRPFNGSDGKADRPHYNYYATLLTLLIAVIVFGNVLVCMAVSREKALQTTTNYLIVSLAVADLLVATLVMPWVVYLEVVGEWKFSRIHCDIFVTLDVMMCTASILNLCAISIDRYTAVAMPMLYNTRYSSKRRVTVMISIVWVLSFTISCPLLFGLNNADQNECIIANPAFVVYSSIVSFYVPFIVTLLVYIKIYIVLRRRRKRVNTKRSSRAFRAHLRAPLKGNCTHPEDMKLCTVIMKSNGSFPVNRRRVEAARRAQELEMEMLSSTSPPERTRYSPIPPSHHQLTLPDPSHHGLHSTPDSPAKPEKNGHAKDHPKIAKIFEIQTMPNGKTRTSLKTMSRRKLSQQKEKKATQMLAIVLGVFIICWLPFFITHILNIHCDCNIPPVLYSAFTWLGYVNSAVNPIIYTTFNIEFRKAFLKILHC
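Potentiation of an EC20 dopamine calcium response measured kinetically over 180 s, after a preceding 180 s compound-only read flagging agonists. Cells: inducible Hek293 Trex D2 line, 4000/well, cultured overnight at 30 C before dye loading.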
D2 ag-1: activates the human D2 dopamine receptor. P14416. DiscoveRx PathHunter D2 beta-arrestin, luminescence, 90 min; 100% = 57 uM dopamine signal. activation, % (no concentration beside the values). hit rate 0.084% among 360,000. AID 624465; in the data active = activation above about 40%; inconclusive = between about 15% and that limit
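DiscoveRx PathHunter D2 beta-arrestin cells (2,100/well) attached overnight, then compound-stimulated 90 min at 37 C in HBSS/10 mM HEPES/0.1% Tween-20 buffer; beta-galactosidase complementation read by luminescence after 1 h at ambient temperature. Dopamine 57 uM final (EC100) as control.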
D2 ag-2: activates the human D2 dopamine receptor | P14416 | HEK293 T-REx D2 cells, calcium flux agonist mode | activation, % at 2 µM | hit rate 0.53% among 340,000;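 active = activation over 3 SD above normal in the single-dose calcium agonist read, cut at about 30% in these data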; note: 0% is about no effect
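HEK293 Trex D2 cells, tetracycline-induced, o/n 30 C 5% CO2; no-wash Ca dye, RT 30–90 min; 10-cycle baseline, 23 nl cpd added, kinetic Ca read 180 s; agonist hits = positive Ca response.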
D2 PAM-2: potentiates the human D2 dopamine receptor allosterically; P14416; DiscoveRx D2 beta-arrestin cells, luminescence, 90 min; 100% = 57 uM dopamine signal; potentiation, % (no concentration beside the values); hit rate 0.23% among 360,000; AID 624464; in the data active = potentiation above about 50%; inconclusive = mostly about 30% to 49%
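PathHunter D2 cells, attached overnight at 37 deg C, received compound in DMSO plus dopamine at EC20 (50 nM final) for 90 min at 37 deg C. Beta-arrestin recruitment was read as luminescence after 1 h with detection reagent at ambient temperature.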
D2 antag: antagonists of human D2 dopamine receptor; P14416; HEK293 TREx D2 cells, calcium flux, dopamine EC80; inhibition, % at 10 µM; hit rate 2% among 340,000; AID 485344; in the data active = inhibition above about 30%; inactive = below that, where a call was filed; note: 0% is about no effect
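Tetracycline-induced HEK293 TREx cells expressing D2 receptor forced-coupled to calcium signalling, loaded with no-wash calcium dye. Compounds added and calcium flux read 180 s, then dopamine added at EC80 and read a further 180 s.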
D3 ag: confirmation of human D3 dopamine receptor agonists, beta-arrestin; shares compounds with D2 ag-2; DiscoveRx D3 beta-arrestin cells, luminescence, 90 min; Potency, µM (series often up to 76.9 µM), without a hit: top-dose activation, actives largely listed as activators; hit rate 4% among 2,300; AID 720506;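 note: potency is the fitted concentration of half-maximal effect; 100% = dopamine control response; nearly all actives have a fitted effect of over 70% in size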
D2 ag-3: counter-screen for D3 agonists: human D2 dopamine receptor agonism | DiscoveRx PathHunter D2 beta-arrestin, luminescence, 90 min; response scale: percent relative to full dopamine signal | hit rate 5.9% among 2,300 | Potency, µM (highest dose often 76.9 µM), inactives show at the highest dose activation, actives largely listed as activators | shares compounds with D2 ag-2; note: potency is the fitted concentration of half-maximal effect; % of control where 0% means no effect; nearly all actives have a fitted effect of over 70% in size
Numbers without * were called inactive; ? = inconclusive; · = not tested or not shown. Shown are actives, neighbours in structure and some others; about 2.1% of the full set was active somewhere. Unless noted, calls come from the whole dose curve; as a rule, active = well fitted activation curve with a large enough effect; inconclusive = small, poorly fitted or top-dose-only effect; inactive = flat fitted curve, though single readings scatter.

SMILES	LDHA block	D2 PAM-1	D2 ag-1	D2 ag-2	D2 PAM-2	D2 antag	D3 ag	D2 ag-3
Cc1sc(NC(=O)c2ccco2)c(CN2CCN(c3ccccn3)CC2)c1C	-3	-30	8	68*	19	124*	11%	30%
O=C(CSc1nc2ccccc2o1)OCC(=O)c1ccc(Br)cc1	0	·	·	·	·	·	·	·
CN(C)S(=O)(=O)c1cccc(CNCC2COc3ccccc3O2)c1 (stereo not drawn)	-10	-27	12	77*	-8	106*	?	29%
O=Cc1cc(Cl)cc(Cl)c1O	1	·	·	·	·	·	·	·
S=C(Nc1ccccc1Cl)NC1CCC(NC(=S)Nc2ccccc2Cl)CC1 (stereo not drawn)	-11	5	2	·	-23	·	·	·
O=C(CCC1CCCC1)NNC(=O)c1ccc(F)cc1	-3	1	-7	-1	3	-5	-11%	-1%
c1cnc(N2CCN(Cc3c[nH]c4ccccc34)CC2)nc1	-6	-28	?	86*	?	83*	4%	?
FC(F)(F)c1ccccc1CN1CCCC(N2CCN(c3ccccc3)CC2)C1 (stereo not drawn)	1	-25	-1	62*	-15	78*	-4%	21%
CCCn1c(SCC(=O)c2ccc3c(c2)NC(=O)CO3)nc2ccccc21	-4	-7	0	5	-1	2	-2%	5%
O=C(COc1ccc(Cl)cc1)NNC(=O)c1cccnc1	-6	1	-4	0	-2	8	-12%	-3%
CCN(CC)c1ccc2cc(S(=O)(=O)c3ccc(C)cc3)c(=O)oc2c1	-1	2	2	29	-2	5	-2%	2%
COc1ccc(OC)c(NC(=O)c2cccc(N3C(=O)C4C5CCC(C5)C4C3=O)c2)c1 (stereo not drawn)	-6	·	11	·	5	·	19%	?
CCN(CC)c1ccc(N)cc1	1	11	7	3	-7	-9	·	·
CC(=O)Nc1sc2c(c1CN1CCN(c3ccccn3)CC1)CCCC2	2	-24	-3	16	-31	-10	·	·
Cc1ccc(NC(=O)C(=O)c2c[nH]c3ccccc23)cc1Cl	4	·	·	·	·	·	·	·
c1coc(CN2CNc3nc4ccccc4n3C2)c1	2	14	1	2	19	5	·	·
O=C(c1ccco1)N1CCN(Cc2cccc3ccccc23)CC1	-18	-23	14	58*	14	76*	?	?
Cc1ccc(-c2[nH]ncc2CN2CCN(C(=O)c3cccs3)CC2)cc1C	-1	-32	6	77*	-15	66*	?	21%
O=S(=O)(Cc1ccccc1)C(Cl)(Cl)C(F)(F)C(F)(F)C(F)(F)C(F)F	10	·	·	·	·	·	·	·
COc1ccc(S(=O)(=O)NCC2CCC(C(=O)NCCC(C)C)CC2)cc1 (stereo not drawn)	-3	-13	4	0	-14	-5	·	·
Cc1ccc(-c2c[n+](CC(=O)Nc3c(C)cccc3C)c3n2CCC3)cc1	-1	-13	-6	1	-19	0	·	·
CC1(C)CC(=O)c2sc(NC(=O)c3cccs3)nc2C1	-10	-17	9	52*	3	-7	?	15%
O=C(NCc1ccco1)C1CCCN1C(=O)Nc1ccc(Cl)cc1 (stereo not drawn)	1	·	-1	·	-14	·	·	·
O=C(O)c1ccc(NC(=O)c2cc(-c3ccco3)nc3ccccc23)cc1	10	·	·	·	·	·	·	·
FC(F)(F)c1cccc(NC(=S)N2CCN(c3ccccn3)CC2)c1	-3	-12	-5	24	-7	2	4%	4%
SMILES	LDHA block	D2 PAM-1	D2 ag-1	D2 ag-2	D2 PAM-2	D2 antag	D3 ag	D2 ag-3
Cc1[nH]nc2nc(SCC(=O)NCCC3=CCCCC3)n(-c3ccc(Br)cc3)c(=N)c12	-5	-24	7	41*	-1	-16	9%	0%
CC(=NCCc1ccccc1)C1=C(O)CCC1=O	-11	-15	3	42*	-2	23	-7%	-3%
COC(=O)c1sc2ccccc2c1S(=O)(=O)N1CCN(c2cc(C)ccc2C)CC1	3	·	·	·	·	·	·	·
COc1ccc(S(=O)(=O)N2CCN(C(=O)c3oc4ccccc4c3C)CC2)cc1	-4	-6	-1	1	-4	-7	·	·
OC(COc1ccc2ccccc2c1)CN1CCN(c2ccc(F)cc2)CC1 (stereo not drawn)	-1	-27	1	53*	4	20	?	30%
Clc1cccc(CN2CCc3c([nH]c4ccccc34)C2)c1	-11	·	2	·	-25	·	·	·
Cc1nn(CCC(=O)NNC(=S)Nc2ccccc2)c(C)c1Br	2	4	-15	0	-52	12	·	·
CCOc1ccc2c(c1)cc(C(=O)NCc1ccco1)n2C	8	·	·	·	·	·	·	·
CNC(=O)c1ccc(NC(=O)CC2SC(N3CCCC3)=NC2=O)cc1 (stereo not drawn)	-3	-11	1	0	11	39*	-9%	-7%
COc1ccc2nc(/N=C(\N)NC(=O)C(C)(C)C)nc(C)c2c1	-4	-9	-1	1	-34	35*	-7%	1%
CCOc1ccc(C(=O)C(CCC(CN(C)C)C(=O)c2ccc(OCC)cc2)CN(C)C)cc1 (stereo not drawn)	1	16	-1	3	-11	37*	-17%	-3%
c1ccc(SCCN2CCN(c3ccccc3)CC2)cc1	1	-20	5	23	-35	60*	-9%	10%
Cc1cccc(CSCC(=O)N(C)C)c1	-4	·	·	·	·	·	·	·
Clc1ccc(-n2ncc3c(NCc4ccco4)ncnc32)cc1	0	-9	1	-2	6	-22	4%	3%
COc1cccc(-n2cc(CN(C)Cc3nc(Cc4cccc(F)c4)no3)cn2)c1	-4	-3	6	16	-3	-3	4%	1%
C=CCn1c(-c2ccc(OC)cc2)csc1=Nc1c(C)n(C)n(-c2ccccc2)c1=O	-8	-15	?	67*	-25	54*	-8%	?
COc1ccc([C@H]2CC(=O)C=C(c3ccc(OC)cc3OC)C2)cc1	-1	0	-1	1	5	4	-7%	-1%

Screens as filed in PubChem BioAssay.
